# Assay results reported in publication PMC7862700, “An all-to-all approach to the identification of sequence-specific readers for epigenetic DNA modifications on cytosine”.
# Tests used:
# Assay in all cases: DAPPL (digital affinity profiling via proximity ligation, sequencing); 10 mM Tris-HCl pH 7.5, 50 mM NaCl, 1 mM DTT, 4% glycerol, room temperature, 30 min; GST-TFs on glutathione beads, 16-mer random dsDNA library, 0.1% formaldehyde crosslink after washing; high values mean tight binding
# FLI1 = molecular target: T1, FLI1 (Homo sapiens, UniProt Q01543 1-452); conditions: protein: recombinant; tags: N-terminal GST; dsDNA, one strand shown
# T1 sequence: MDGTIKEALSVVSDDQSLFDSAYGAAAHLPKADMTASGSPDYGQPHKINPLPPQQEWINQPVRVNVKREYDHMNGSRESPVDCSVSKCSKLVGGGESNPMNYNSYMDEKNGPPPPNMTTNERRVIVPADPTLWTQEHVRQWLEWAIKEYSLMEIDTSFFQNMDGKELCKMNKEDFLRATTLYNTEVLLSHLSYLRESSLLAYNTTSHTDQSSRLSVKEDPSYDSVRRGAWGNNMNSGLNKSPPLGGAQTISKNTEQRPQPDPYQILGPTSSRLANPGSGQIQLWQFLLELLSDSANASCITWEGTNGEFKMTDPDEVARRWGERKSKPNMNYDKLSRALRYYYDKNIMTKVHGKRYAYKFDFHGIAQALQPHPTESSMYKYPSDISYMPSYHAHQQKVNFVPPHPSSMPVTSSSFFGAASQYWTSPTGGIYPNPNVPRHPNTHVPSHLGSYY
# Summary of the method: (§1)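 Binding signal is defined as a hexamer's read frequency for one factor over its frequency for the tag-only sample. To obtain reads, GST-fused human transcription factors were expressed in yeast, captured on glutathione beads, barcoded with DNA and pooled with that sample. Pools met 200 nmole of a 16-mer random double-stranded DNA library in Tris/NaCl/DTT/glycerol buffer for 30 min at room temperature before washing, 0.1% formaldehyde crosslinking, proximity ligation (BsaI/T4 ligase, 1 h, 37 °C), PCR and Illumina NextSeq500 sequencing.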
# ELK1 = molecular target: T2, ELK1 (Homo sapiens, UniProt P19419 1-428); conditions: protein: recombinant; tags: N-terminal GST; dsDNA, one strand shown
# T2 sequence: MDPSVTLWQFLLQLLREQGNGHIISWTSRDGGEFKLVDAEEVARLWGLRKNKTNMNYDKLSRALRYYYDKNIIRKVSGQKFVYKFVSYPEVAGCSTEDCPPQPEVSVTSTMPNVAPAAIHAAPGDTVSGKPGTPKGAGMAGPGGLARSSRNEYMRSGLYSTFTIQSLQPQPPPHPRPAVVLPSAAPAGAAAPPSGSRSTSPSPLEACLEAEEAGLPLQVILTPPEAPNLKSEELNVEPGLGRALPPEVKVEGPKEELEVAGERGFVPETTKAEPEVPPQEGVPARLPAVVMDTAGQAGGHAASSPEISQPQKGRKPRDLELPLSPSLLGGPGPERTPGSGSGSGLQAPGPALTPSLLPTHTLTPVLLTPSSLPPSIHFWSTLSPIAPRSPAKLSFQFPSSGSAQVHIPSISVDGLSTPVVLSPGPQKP
# Summary of the method: as §1
# GABPA = molecular target: T3, GABPA (Homo sapiens, UniProt Q06546 1-454); conditions: protein: recombinant; tags: N-terminal GST; dsDNA, one strand shown
# T3 sequence: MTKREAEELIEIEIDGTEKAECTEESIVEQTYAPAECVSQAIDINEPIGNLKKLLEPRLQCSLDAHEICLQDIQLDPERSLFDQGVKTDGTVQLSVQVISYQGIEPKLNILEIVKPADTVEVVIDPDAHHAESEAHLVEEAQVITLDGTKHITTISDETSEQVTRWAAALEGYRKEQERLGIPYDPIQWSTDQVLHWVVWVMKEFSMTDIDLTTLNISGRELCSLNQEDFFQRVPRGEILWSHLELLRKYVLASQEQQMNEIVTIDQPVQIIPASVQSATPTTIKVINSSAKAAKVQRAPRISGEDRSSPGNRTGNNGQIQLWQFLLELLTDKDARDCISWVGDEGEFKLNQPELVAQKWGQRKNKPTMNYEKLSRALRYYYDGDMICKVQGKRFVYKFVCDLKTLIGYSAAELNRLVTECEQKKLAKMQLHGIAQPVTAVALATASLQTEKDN
# Summary of the method: as §1
# ERG = molecular target: T4, ERG (Homo sapiens, UniProt P11308 1-479); conditions: protein: recombinant; tags: N-terminal GST; dsDNA, one strand shown
# T4 sequence: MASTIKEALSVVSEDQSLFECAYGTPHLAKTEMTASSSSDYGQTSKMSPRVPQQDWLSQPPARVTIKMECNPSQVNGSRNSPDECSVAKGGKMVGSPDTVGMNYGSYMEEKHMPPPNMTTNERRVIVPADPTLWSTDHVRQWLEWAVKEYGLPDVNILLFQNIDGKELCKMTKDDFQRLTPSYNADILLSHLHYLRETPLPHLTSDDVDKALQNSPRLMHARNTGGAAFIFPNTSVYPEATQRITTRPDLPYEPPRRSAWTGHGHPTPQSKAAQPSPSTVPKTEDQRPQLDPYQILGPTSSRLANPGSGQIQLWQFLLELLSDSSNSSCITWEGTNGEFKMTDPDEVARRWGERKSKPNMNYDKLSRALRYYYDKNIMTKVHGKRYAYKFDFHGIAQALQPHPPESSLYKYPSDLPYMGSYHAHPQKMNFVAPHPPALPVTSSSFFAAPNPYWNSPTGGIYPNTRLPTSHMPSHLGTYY
# Summary of the method: as §1
# ELF1 = ELF1 (Homo sapiens, UniProt P32519 1-619); conditions: protein: recombinant; tags: N-terminal GST; dsDNA, one strand shown
# Summary of the method: as §1
# EHF = molecular target: T5, EHF (Homo sapiens, UniProt Q9NZC4 1-300); conditions: protein: recombinant; tags: N-terminal GST; dsDNA, one strand shown
# T5 sequence: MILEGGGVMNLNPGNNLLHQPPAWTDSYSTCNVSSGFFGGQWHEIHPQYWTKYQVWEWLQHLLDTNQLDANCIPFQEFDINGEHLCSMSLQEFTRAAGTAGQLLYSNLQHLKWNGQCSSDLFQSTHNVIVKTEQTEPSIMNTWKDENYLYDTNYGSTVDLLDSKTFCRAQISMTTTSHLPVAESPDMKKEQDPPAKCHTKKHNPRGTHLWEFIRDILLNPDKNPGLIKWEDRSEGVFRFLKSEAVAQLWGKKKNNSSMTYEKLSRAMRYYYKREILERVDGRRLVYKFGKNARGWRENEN
# Summary of the method: as §1
# SPI1 = SPI1 (Homo sapiens, UniProt P17947 1-270); conditions: protein: recombinant; tags: N-terminal GST; dsDNA, one strand shown
# Summary of the method: as §1
# SPIB = SPIB (Homo sapiens, UniProt Q01892 1-262); conditions: protein: recombinant; tags: N-terminal GST; dsDNA, one strand shown
# Summary of the method: as §1
# ELK3 = molecular target: T6, ELK3 (Homo sapiens, UniProt P41970 1-407); conditions: protein: recombinant; tags: N-terminal GST; dsDNA, one strand shown
# T6 sequence: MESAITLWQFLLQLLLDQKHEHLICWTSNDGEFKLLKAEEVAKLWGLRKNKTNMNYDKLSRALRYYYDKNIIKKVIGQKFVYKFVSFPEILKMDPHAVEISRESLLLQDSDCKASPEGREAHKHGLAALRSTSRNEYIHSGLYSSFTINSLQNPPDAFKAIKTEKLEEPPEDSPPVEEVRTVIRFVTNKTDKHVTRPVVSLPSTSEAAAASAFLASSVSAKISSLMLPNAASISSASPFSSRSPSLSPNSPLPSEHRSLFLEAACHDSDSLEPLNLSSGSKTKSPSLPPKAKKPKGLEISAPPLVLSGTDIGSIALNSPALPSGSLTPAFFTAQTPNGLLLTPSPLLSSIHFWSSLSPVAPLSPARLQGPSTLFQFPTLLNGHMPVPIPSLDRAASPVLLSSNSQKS
# Summary of the method: as §1
# FEV = molecular target: T7, FEV (Homo sapiens, UniProt Q99581 1-238); conditions: protein: recombinant; tags: N-terminal GST; dsDNA, one strand shown
# T7 sequence: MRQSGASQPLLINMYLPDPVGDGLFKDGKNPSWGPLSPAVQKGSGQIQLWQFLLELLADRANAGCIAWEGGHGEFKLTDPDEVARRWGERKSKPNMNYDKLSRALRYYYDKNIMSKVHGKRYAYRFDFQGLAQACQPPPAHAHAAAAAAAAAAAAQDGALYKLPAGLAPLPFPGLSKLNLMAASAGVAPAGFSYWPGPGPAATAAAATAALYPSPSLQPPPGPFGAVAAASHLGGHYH
# Summary of the method: as §1
# ETV5 = ETV5 (Homo sapiens, UniProt P41161 1-510); conditions: protein: recombinant; tags: N-terminal GST; dsDNA, one strand shown
# Summary of the method: as §1
# HSF1 = HSF1 (Homo sapiens, UniProt Q00613 1-529); conditions: protein: recombinant; tags: N-terminal GST; chain copies: 3; dsDNA, one strand shown
# Summary of the method: as §1
# SPIC = molecular target: T8, SPIC (Homo sapiens, UniProt Q8N5J4 1-248); conditions: protein: recombinant; tags: N-terminal GST; dsDNA, one strand shown
# T8 sequence: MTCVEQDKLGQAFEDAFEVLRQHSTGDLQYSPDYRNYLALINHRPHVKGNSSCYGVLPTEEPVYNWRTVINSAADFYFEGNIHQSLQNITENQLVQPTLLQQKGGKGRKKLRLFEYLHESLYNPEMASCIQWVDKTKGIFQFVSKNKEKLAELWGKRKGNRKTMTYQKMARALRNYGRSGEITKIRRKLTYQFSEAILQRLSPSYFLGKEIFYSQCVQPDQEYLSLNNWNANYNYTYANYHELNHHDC
# Summary of the method: as §1
# ELF4 = ELF4 (Homo sapiens, UniProt Q99607 1-663); conditions: protein: recombinant; tags: N-terminal GST; dsDNA, one strand shown
# Summary of the method: as §1
# ELK4 = molecular target: T9, ELK4 (Homo sapiens, UniProt P28324-2 1-405); conditions: protein: recombinant; tags: N-terminal GST; dsDNA, one strand shown
# T9 sequence: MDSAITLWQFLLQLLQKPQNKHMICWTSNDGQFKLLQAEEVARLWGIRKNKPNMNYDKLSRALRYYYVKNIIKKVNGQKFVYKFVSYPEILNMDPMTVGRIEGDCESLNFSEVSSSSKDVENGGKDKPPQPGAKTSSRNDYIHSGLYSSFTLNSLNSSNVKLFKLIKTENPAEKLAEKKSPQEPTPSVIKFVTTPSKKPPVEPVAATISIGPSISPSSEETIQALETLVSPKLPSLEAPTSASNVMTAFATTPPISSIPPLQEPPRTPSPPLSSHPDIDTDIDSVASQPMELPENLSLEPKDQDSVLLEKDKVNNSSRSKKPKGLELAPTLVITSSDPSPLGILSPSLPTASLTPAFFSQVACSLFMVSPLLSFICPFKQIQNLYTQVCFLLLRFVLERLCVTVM
# Summary of the method: as §1
# ETV2 = molecular target: T10, ETV2 (Homo sapiens, UniProt O00321 1-342); conditions: protein: recombinant; tags: N-terminal GST; dsDNA, one strand shown
# T10 sequence: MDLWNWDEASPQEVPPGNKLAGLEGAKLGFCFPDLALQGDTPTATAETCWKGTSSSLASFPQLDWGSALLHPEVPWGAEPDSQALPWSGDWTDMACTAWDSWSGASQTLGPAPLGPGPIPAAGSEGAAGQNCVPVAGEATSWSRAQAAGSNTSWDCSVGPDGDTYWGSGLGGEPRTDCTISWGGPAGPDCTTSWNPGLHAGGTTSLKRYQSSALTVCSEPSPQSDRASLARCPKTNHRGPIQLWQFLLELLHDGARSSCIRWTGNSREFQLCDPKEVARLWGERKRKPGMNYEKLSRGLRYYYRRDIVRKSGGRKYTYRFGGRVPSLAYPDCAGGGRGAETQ
# Summary of the method: as §1
# ELF3 = molecular target: T11, ELF3 (Homo sapiens, UniProt P78545 1-371); conditions: protein: recombinant; tags: N-terminal GST; dsDNA, one strand shown
# T11 sequence: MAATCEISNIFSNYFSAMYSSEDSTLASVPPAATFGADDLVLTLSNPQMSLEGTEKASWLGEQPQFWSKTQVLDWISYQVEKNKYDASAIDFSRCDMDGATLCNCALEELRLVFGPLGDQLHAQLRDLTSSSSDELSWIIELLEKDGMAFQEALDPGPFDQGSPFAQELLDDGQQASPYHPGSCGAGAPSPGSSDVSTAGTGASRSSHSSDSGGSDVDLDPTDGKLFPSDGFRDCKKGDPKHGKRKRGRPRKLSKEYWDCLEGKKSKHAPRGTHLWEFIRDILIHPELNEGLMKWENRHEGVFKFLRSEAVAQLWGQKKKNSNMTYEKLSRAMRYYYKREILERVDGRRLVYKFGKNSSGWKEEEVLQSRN
# Summary of the method: as §1
# CRX = CRX (Homo sapiens, UniProt O43186 1-299); conditions: protein: recombinant; tags: N-terminal GST; dsDNA, one strand shown
# Summary of the method: as §1
# ETV1 = ETV1 (Homo sapiens, UniProt P50549 1-477); conditions: protein: recombinant; tags: N-terminal GST; dsDNA, one strand shown
# Summary of the method: as §1
# SPIB, sequence (Q01892 whole entry): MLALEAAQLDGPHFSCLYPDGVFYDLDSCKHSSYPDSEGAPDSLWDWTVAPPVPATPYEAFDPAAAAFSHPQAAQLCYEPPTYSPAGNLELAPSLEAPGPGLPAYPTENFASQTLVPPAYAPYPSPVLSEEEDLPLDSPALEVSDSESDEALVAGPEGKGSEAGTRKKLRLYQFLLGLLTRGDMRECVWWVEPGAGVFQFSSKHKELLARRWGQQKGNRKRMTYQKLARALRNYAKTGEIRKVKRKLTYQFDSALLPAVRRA
# CRX, sequence (O43186 whole entry): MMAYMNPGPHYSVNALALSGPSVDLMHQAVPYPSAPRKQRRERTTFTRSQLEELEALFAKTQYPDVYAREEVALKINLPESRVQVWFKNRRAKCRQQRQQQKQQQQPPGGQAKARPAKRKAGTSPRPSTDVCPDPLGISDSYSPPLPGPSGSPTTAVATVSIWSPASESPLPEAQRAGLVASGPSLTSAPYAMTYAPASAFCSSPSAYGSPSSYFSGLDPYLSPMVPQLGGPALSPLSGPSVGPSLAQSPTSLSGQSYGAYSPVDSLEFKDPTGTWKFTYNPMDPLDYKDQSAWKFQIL
# ELF1, sequence (P32519 whole entry): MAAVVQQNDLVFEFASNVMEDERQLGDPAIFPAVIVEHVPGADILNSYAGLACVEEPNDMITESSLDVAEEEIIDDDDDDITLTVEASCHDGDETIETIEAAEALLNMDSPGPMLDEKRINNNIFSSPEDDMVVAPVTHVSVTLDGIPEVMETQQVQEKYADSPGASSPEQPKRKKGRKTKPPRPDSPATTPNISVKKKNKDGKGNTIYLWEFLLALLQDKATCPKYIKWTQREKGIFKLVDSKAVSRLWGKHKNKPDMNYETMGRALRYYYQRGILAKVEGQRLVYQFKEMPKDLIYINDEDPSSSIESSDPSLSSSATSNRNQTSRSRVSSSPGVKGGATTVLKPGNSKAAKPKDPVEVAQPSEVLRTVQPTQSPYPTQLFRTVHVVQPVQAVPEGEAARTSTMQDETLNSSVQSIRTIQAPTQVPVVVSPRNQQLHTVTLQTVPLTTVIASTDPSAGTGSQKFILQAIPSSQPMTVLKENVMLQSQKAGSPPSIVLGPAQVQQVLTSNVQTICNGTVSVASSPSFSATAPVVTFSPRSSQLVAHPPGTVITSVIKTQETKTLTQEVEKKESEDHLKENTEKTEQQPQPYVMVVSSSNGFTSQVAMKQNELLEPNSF
# ETV1, sequence (P50549 whole entry): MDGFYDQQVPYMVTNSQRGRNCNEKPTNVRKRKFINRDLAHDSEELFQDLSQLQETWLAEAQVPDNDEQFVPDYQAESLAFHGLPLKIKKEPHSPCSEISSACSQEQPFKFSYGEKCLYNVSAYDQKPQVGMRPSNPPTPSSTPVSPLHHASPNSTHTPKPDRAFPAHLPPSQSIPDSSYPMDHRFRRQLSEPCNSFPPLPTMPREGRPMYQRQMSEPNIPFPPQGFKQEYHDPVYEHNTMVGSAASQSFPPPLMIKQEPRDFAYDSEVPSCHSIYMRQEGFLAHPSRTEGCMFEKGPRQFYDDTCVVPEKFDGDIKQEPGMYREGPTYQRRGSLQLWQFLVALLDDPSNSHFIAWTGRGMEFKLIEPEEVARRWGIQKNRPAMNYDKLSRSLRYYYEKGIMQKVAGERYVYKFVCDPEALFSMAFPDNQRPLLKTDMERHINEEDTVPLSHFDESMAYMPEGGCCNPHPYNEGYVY
# ELF4, sequence (Q99607 whole entry): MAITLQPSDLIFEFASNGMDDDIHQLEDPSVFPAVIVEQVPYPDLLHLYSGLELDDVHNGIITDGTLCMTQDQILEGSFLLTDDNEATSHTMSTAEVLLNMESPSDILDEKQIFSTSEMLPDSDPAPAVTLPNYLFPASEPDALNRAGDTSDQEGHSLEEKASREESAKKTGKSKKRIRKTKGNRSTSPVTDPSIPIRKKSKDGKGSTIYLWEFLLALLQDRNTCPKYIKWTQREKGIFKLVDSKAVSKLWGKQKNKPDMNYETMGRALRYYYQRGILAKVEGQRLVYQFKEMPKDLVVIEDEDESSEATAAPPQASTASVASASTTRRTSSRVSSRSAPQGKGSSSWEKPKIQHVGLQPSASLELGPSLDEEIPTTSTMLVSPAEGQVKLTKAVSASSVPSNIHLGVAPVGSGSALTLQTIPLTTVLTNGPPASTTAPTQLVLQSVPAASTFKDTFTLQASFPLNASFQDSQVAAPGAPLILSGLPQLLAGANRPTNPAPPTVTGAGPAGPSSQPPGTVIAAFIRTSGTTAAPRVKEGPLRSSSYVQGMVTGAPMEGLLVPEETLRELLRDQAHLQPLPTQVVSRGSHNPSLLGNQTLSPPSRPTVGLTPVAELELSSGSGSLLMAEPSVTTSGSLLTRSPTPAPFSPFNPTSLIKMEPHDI
# ETV5, sequence (P41161 whole entry): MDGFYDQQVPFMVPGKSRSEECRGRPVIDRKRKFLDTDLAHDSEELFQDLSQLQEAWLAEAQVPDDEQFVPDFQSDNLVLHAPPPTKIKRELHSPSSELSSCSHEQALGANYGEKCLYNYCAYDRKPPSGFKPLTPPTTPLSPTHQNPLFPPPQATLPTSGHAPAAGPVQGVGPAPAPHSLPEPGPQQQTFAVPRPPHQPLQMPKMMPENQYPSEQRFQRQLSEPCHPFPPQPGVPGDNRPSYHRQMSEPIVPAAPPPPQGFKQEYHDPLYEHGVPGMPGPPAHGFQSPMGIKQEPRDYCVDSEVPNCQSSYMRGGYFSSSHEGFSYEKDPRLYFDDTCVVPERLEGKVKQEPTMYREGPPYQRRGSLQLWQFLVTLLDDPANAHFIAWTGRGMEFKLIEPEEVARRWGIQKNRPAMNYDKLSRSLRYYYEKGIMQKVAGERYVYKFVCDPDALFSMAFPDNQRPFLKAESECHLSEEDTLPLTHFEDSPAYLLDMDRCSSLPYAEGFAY
# HSF1, sequence (Q00613 whole entry): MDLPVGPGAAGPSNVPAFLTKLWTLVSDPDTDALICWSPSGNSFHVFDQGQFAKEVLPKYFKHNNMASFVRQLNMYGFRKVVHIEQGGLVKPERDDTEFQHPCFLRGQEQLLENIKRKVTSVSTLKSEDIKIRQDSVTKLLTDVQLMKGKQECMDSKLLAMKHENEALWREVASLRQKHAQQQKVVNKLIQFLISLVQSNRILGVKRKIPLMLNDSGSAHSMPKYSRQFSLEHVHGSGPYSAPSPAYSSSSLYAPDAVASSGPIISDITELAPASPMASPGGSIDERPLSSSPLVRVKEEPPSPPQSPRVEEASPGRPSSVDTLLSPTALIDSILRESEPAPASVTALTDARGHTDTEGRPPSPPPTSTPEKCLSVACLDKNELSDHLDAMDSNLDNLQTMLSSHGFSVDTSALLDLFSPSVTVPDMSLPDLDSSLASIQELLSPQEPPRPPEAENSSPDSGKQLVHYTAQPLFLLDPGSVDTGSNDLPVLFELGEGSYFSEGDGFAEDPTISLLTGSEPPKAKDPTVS
sequence,measurement,setting,value
TAATTT,binding signal,FLI1,"1.35 fold enrichment (6-mer frequency, TF over GST control)"
same,binding signal,ELK1,"1.28 fold enrichment (6-mer frequency, TF over GST control)"
same,binding signal,GABPA,"1.5 fold enrichment (6-mer frequency, TF over GST control)"
same,binding signal,ERG,"1.4 fold enrichment (6-mer frequency, TF over GST control)"
same,binding signal,ELF1,"1.41 fold enrichment (6-mer frequency, TF over GST control)"
same,binding signal,EHF,"1.41 fold enrichment (6-mer frequency, TF over GST control)"
same,binding signal,SPI1,"1.38 fold enrichment (6-mer frequency, TF over GST control)"
same,binding signal,SPIB,"1.5 fold enrichment (6-mer frequency, TF over GST control)"
same,binding signal,ELK3,"1.52 fold enrichment (6-mer frequency, TF over GST control)"
same,binding signal,FEV,"1.35 fold enrichment (6-mer frequency, TF over GST control)"
same,binding signal,ETV5,"1.46 fold enrichment (6-mer frequency, TF over GST control)"
same,binding signal,HSF1,"1.64 fold enrichment (6-mer frequency, TF over GST control)"
same,binding signal,SPIC,"1.41 fold enrichment (6-mer frequency, TF over GST control)"
same,binding signal,ELF4,"1.36 fold enrichment (6-mer frequency, TF over GST control)"
same,binding signal,ELK4,"1.38 fold enrichment (6-mer frequency, TF over GST control)"
same,binding signal,ETV2,"1.58 fold enrichment (6-mer frequency, TF over GST control)"
same,binding signal,ELF3,"1.49 fold enrichment (6-mer frequency, TF over GST control)"
same,binding signal,CRX,"2.03 fold enrichment (6-mer frequency, TF over GST control)"
same,binding signal,ETV1,"1.35 fold enrichment (6-mer frequency, TF over GST control)"
